Laboratory results as given in paper PMC4336329 (PLoS ONE, 2015).
The whole screen tested about 310,000 compounds, of which about 14,000 (4.5%) showed an effect of 50% or more. The effect is printed as a negative number. The sample holds strong results, similar compounds and a random draw of the others, so the mix is not that of the screen.

biological target: human ether-à-go-go-related gene (hERG) potassium channel (human, UniProt Q12809); assay: primary screen, population patch clamp on CHO cells stably expressing hERG; higher = less effect of the substance
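Also: peak tail current of the secondary pulse compared with the same well before compound.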

Sequence of human ether-à-go-go-related gene (hERG) potassium channel (Q12809 whole entry, looked up): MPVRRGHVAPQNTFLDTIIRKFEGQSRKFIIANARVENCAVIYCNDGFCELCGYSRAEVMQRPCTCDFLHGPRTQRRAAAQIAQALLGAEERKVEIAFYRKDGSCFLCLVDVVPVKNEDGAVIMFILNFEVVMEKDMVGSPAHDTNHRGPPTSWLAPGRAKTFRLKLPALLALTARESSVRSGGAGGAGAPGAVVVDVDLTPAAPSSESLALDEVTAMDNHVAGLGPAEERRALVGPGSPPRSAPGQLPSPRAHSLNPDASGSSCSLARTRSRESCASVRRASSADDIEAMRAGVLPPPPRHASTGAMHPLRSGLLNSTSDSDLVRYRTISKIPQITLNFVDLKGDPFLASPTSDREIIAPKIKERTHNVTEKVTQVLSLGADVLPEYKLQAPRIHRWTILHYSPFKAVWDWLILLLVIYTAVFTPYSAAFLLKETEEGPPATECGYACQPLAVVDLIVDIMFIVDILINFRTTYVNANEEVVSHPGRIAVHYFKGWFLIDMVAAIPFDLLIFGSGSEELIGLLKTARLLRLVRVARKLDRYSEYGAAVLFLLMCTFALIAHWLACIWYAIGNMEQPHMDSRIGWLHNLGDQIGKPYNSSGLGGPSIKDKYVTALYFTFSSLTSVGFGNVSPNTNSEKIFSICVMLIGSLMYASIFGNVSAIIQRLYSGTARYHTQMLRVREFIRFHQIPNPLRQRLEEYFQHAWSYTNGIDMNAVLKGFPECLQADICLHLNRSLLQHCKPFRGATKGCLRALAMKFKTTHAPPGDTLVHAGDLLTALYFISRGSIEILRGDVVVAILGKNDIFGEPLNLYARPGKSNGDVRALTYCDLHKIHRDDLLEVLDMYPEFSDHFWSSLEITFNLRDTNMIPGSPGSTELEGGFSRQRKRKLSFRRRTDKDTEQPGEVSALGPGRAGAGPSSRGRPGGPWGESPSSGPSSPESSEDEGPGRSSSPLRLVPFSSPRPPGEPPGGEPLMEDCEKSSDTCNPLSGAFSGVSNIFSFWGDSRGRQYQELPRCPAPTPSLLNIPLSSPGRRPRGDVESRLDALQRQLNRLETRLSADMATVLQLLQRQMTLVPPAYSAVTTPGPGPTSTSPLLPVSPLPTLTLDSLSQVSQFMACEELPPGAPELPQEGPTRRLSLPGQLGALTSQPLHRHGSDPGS

SMILES | hERG current change (%, negative = inhibition) at 10uM
CC(=C/c1ccc(C(C)C)cc1)/C=N/NC(=O)Cn1nnnc1N | 17.3%
O=C(CN1C(=O)c2ccccc2S1(=O)=O)N1CCN(Cc2ccc3c(c2)OCO3)CC1 | -12.8%
Cc1c(C(=O)NCC2COc3ccccc3O2)oc2ccc(S(=O)(=O)N3CC(C)CC(C)C3)cc12 (centres unmarked) | 12.4%
CCN(CC)C(=O)c1cnn(-c2ccccc2)c1NC(=O)c1ccco1 | -12.8%
COc1ccccc1NC(=S)N1CCC(C(=O)c2ccc(F)cc2)CC1 | -22.7%
O=C(O)C(=O)O.c1ccc(-c2ccccc2OCCOCCN2CCNCC2)cc1 | 2.27%
Cc1ccc2[nH]c(=O)c(-c3nc4ccccn4c3NCc3ccco3)cc2c1 | -12.3%
CC1=NN(C(=O)c2ccc(Cn3nc(C)c([N+](=O)[O-])c3C)o2)C(O)(C(F)(F)F)C1 (centres unmarked) | -52.8%
COC(=O)c1cccc(C(=O)N2CCC(CO)(CCc3ccccc3)CC2)c1 | -13.6%
CSCCC(NS(=O)(=O)c1ccccc1)C(=O)OC(C)C(=O)Nc1ccc(Cl)cn1 (centres unmarked) | -58.8%
O=C(CN1C(=O)C2CC=CCC2C1=O)Nc1nnc(C2CC2)s1 (centres unmarked) | 6.01%
Cc1ccc(Cl)c(OC(=O)c2nn(C(C)C)c(=O)c3ccccc23)c1 | -2.19%
CCOc1ccc(C(=O)NC2CCN(CC(=O)NCc3ccccc3)CC2)cc1 | -29.3%
COC(=O)c1cc(S(=O)(=O)NCC2CCN(CCc3cccs3)CC2)cn1C | -49.6%
O=S(=O)(NC1CCCCC1Sc1ncccn1)c1ccc(Cl)cc1 (centres unmarked) | -50.9%
COc1ccccc1-n1cc2ccc([N+](=O)[O-])cc2n1 | 8.8%
CC(C)(C)NC(=O)CN(CCN1CCOCC1)C(=O)CNS(=O)(=O)c1ccccc1 | 19.4%
CCN(CC)CCCNC(=O)c1cc(Sc2nnc(C)s2)nc2ccccc12 | -40.4%
CC(=O)c1ccc(-c2ccc(C(=O)N3CCN(c4ccc(F)cc4)CC3)o2)cc1 | -16.7%
Cc1cccc(C)c1NC(=S)N1CCCN(C)CC1 | 15.2%
Cc1ccc(C(=O)NCCOc2ccc(Cl)cc2)cc1 | 1.42%
Cc1occc1C(=O)N1CCN(S(C)(=O)=O)CC1 | 7.58%
c1ccc(N2CCN(CC3CCCCC3)CC2)cc1 | 9.61%

SMILES | hERG current change (%, negative = inhibition) at 10uM
COc1ccc2[nH]c3c(c2c1)CCN=C3C | -18.2%
CSc1cccc(NC(=S)N2CCC(c3ccccc3)C2)c1 (centres unmarked) | 7.54%
CCN(CC)S(=O)(=O)c1ccc2c(c1)CC(C(=O)N1CCCC1)N2C(C)=O (centres unmarked) | 1.51%
Cc1cccc(-n2c(C)cc(/C=N\NC(=O)c3ccco3)c2C)c1 | -12.8%
COc1ccc([N+](=O)[O-])cc1NC(=O)c1cccs1 | 4.41%
CCCC(=O)Nc1ccc2c(c1)nc(CN1CCCCC1)n2C | 2.55%
CN(C)CCCNc1oc(-c2ccccc2Cl)nc1S(=O)(=O)c1ccc(F)cc1 | -59.9%
O=C(CN1CCN(c2ccccn2)CC1)Nc1ccc2ccccc2c1 | -43.9%
O=C(NC1CCN(Cc2ccc(F)cc2)CC1)c1ccccc1 | -50.2%
O=C(OC1CCCCC1=O)c1ccc(S(=O)(=O)Nc2ccccc2)cc1 (centres unmarked) | 0.644%
Cc1cc(C)n2cc(CSCc3ccccc3)nc2n1 | -36.9%
CC(C)CCC(CCN1CCOCC1)c1ccc2c(c1)OCO2.Cl (centres unmarked) | -72.9%
Cc1ccc(-c2c(C(=O)N(C)Cc3ccccc3)oc(=O)c3ccccc23)cc1 | -52.5%
CCCNC(=O)NC(=O)CSc1ncc(C(F)(F)F)cc1Cl | 12.6%
Cc1cccc(Oc2ncc(-c3ccc(Cl)cc3)cn2)c1 | 5.22%
O=C(c1ccc(Br)cc1)N1CCN(S(=O)(=O)c2ccccc2)CC1 | -38.5%
CC(C)N(Cc1nccn1C)C(=O)c1cc(COc2ccc3ncccc3c2)on1 | 9.33%
OCC1(Cc2ccccc2F)CCCN(CCc2ccccc2)C1 (centres unmarked) | -74.8%
c1ccc(NC2=NCCN2CCCC2CCCCC2)cc1 | -47.6%
CSc1cccc(NC(=S)N(CCC(C)C)C2CCN(C(C)C)CC2)c1 | -52.5%
CCCCOC(=O)C1=C(C)NC(=O)NC1c1ccc(N(C)C)cc1 (centres unmarked) | 21.7%
Cc1ccc2c(c1)c1c(n2CC(O)CN2CCCCC2C)CCCC1 (centres unmarked) | -42.6%
O=C(CSC(=S)N1CCCC1)N1CCN(S(=O)(=O)c2cccc([N+](=O)[O-])c2)CC1 | 5.69%

SMILES | hERG current change (%, negative = inhibition) at 10uM
COc1cc(CN(C)CCc2ccccc2)ccc1OCc1ccccc1 | -72%
CCN(CC)CCCNC(=O)c1cc(Nc2ccc(OC)cc2OC)nc2ccccc12 | -36.1%
Br.NS(=O)(=O)c1ccc(Nc2nc(-c3ccccc3)cs2)cc1 | -26%
Cc1nc(C)c(-c2ccc(SCc3ccccc3F)nn2)s1 | 4.94%
O=C(CCNS(=O)(=O)c1ccccc1)Nc1ccc(Cl)cc1C(=O)c1ccccc1 | -32.9%
CC1CCCC(C)N1CCCNC(=O)Cn1cc2c(n1)CCCC2 (centres unmarked) | -3.99%
COc1ccc2cc(C3=CC(=O)C[C@H](c4ccc5c(c4)OCO5)C3)ccc2c1 | 17.3%
Cc1cc(Br)ccc1OCCN1CC(C)OC(C)C1.O=C(O)C(=O)O (centres unmarked) | -17.8%
c1ccc(CN2CCC(Nc3nc(-c4cccs4)nc4ccccc34)CC2)cc1 | -59.9%
CSc1ccccc1NC(=O)Nc1ccc(Cl)cc1 | -1.3%
COc1ccc(-n2cc(-c3ccc(Br)cc3)[nH]c2=S)cc1 | 18%
COc1ccc(-n2cc(-c3ccccc3)c3c(NCCCN4CCOCC4)ncnc32)cc1 | -65%
COc1ccc(CSC(=N)N)cc1[N+](=O)[O-].Cl | -3.72%
C=C(C)COc1ccc2c(C)c(CC(=O)N3C[C@H]4C[C@@H](C3)c3cccc(=O)n3C4)c(=O)oc2c1C | -49.2%
Cc1ccc(C(=O)NCCNC(=O)c2ccccn2)cc1 | 12.9%
CCOc1ccc(N(CC(=O)Nc2cccnc2)S(=O)(=O)c2ccc(C)cc2)cc1 | -5.5%
COc1ccc(C(=O)NC(=S)NCc2cccnc2)cc1Br | -23.9%
COc1ccc(CN2CCN(S(=O)(=O)c3ccc(F)cc3)CC2)cc1OC.O=C(O)C(=O)O | 7.33%
CCn1cc(C(=O)N2CCCC2)c(=O)c2cc(S(=O)(=O)N3CCC(C)CC3)ccc21 | 6.02%
Cc1ccc2c(c1)C(c1ccc(N3CCOCC3)cc1)=NNC(c1cccs1)=N2 | 1.66%
CN(Cc1ccon1)C(=O)CCc1nnc(Cc2ccc(-c3ccccc3)cc2)o1 | -20%
C=CCNC(=O)c1ccc2c3n(nc2c1)-c1ccc(C)cc1CO3 | -24.6%
COc1ccc(Cl)cc1S(=O)(=O)N1CCN=C1Cc1ccccc1 | -18.9%

SMILES | hERG current change (%, negative = inhibition) at 10uM
Cc1csc(C2=C(O)CN(CCc3ccccc3)C2=N)n1 | 1.95%
NC(=O)CSc1nc2ccccc2c(=O)n1Cc1ccco1 | -36%
CC(C)(C)C(=O)N1CCN(c2ccnc3cc(Cl)ccc23)CC1 | -73.9%
Cc1ccc(S(=O)(=O)N2CCN(C(=O)CCC(=O)N3CCc4ccccc43)CC2)cc1 | -62.2%
COc1ccc(C(=O)N/N=C/c2c(CO)cnc(C)c2O)cc1 | -1.9%
COc1ccc(/C=N/NC(=O)CCC(=O)Nc2ccc(F)cc2)c(OC)c1 | 14.9%
C/C=C/c1ccc(OCCCCN2CCN(CC)CC2)c(OC)c1.O=C(O)C(=O)O | -29.5%
CNC(=O)c1c[nH]n2c(=O)c(Cc3ccccc3F)c(C)nc12 | 16.9%
CCC(=O)c1ccc(OCC(=O)N2CCN(S(=O)(=O)c3ccc(Cl)s3)CC2)cc1 | -4.53%
CC(C)n1c(N2CCN(CC(=O)Nc3ccc4c(c3)OCCO4)CC2)nc2ccccc21 | -65.4%
CCOC(=O)c1csc(NC(=O)c2ccc(OCC)cc2)n1 | -14.9%
O=C(N/N=C/C=C/c1ccccc1)c1cccc(Br)c1 | 5.3%
COc1ccc(-c2nnc(SCC#N)o2)cc1 | 11.3%
COc1ccc(-c2cc(C(=O)Nc3c(C)n(C)n(-c4ccccc4)c3=O)no2)cc1 | 6.42%
CCN1CCCC1CNCc1ccccc1OCc1ccc(F)cc1.Cl (centres unmarked) | -65%
CC(C)C[C@@H](CO)N1CCN(Cc2cccnc2)CCC1=O | 3.69%
O=C(C1CC1)N1CCc2cc(Br)cc(S(=O)(=O)NCc3ccc4c(c3)OCO4)c21 | -64.8%
Cc1cc2oc(=O)c(CC(=O)NCCCO)c(C)c2c2occ(C(C)(C)C)c12 | -9.35%
Cc1cc(C)cc(NC(=O)[C@@H](NC(=O)c2ccco2)C(C)C)c1 | 5.62%
O=C(CSc1nc2ccc([N+](=O)[O-])cc2[nH]1)c1ccc(Cl)cc1 | 12.1%
Cc1cc(C)c(OCCN(C)C)c(Cl)c1.O=C(O)C(=O)O | -21.1%
CCN(CC(=O)Nc1ccccc1C(=O)Nc1ccccc1)Cc1nc2ccccc2c(=O)[nH]1 | -75.6%
CN(C)CCCNc1c2c(nc3ccccc13)CCC2.Cl | -3.18%
